Assay results reported in PubChem BioAssay (EPA / NIEHS).
“And” between values parts separate entries of the source, which are not always exact repeats. Equal values may be shown once. Records with an inconclusive call do not appear. Some structures have more than one record in an assay (separate samples or runs), and their calls can disagree. The source made the active and inactive calls. How the source made its calls: active means hit-call score of the fitted dose curve at least 0.9, where 1 is the maximum; inconclusive means response in the unintended direction; inactive means score below 0.9.

target: Nuclear receptor subfamily 1 group I member 2 (Homo sapiens) (UniProt O75469); experiment: NVS_NR_hPXR: NovaScreen (NVS) Nuclear Receptor Binding Assay for human Pregnane X Receptor (PXR) (AID 2283365);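 further: a drop in FRET signal versus DMSO baseline means the compound binds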
Sequence (O75469 whole entry, looked up): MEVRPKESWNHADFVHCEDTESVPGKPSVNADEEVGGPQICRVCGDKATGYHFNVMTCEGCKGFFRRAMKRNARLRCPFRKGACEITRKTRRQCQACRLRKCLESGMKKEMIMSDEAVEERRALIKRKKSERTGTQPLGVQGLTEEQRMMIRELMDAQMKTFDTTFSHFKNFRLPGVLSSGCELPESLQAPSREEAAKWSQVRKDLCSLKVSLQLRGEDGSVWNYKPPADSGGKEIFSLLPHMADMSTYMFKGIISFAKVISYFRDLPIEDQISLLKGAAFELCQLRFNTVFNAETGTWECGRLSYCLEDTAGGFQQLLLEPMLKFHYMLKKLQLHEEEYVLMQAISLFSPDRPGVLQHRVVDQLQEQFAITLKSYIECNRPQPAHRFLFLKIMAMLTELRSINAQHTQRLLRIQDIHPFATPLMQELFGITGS
Procedure, shortened: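 Binding was measured by time-resolved fluorescence resonance energy transfer after a 2 h exposure of extracted human PXR protein without cells. Compounds were first tested at 25 uM in duplicate, with concentration series for actives; DMSO defined baseline.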

Row | Structure (SMILES) | outcome | AC50
1 | CCCCCCCC/C=C\CCCCCCCC(=O)OCCO | inactive | –
2 | CCCCC(CC)CCC(CC(C)C)OS(=O)(=O)O (stereo not drawn) | – | 2.49 µM (active)
3 | CCCCCCCCCCCCCOP(=O)(O)O | inactive | –
4 | CC(C)C1=CC2=CC[C@@H]3[C@](C)(CCC[C@@]3(C)C(=O)O)[C@H]2CC1 | – | 16 µM (active)
5 | C1CN(SSN2CCOCC2)CCO1 | inactive | –
6 | CC(C)c1ccc2c(C(C)C)cc(C(C)C)c(S(=O)(=O)O)c2c1 | – | 0.393 µM (active)
7 | CCN(CCC#N)c1ccc(N=Nc2c(Cl)cc([N+](=O)[O-])cc2Cl)cc1 | – | 0.433 µM (active)
8 | CC(=O)OC(C)C | inactive | –
9 | COC(=O)c1c(C)cc(O)c(C)c1O | inactive | –
10 | CC/C=C\C/C=C\C/C=C\CCCCCCCC(=O)O | – | 3.05 µM (active)
11 | O=S1(=O)OC(c2ccc(O)cc2)(c2ccc(O)cc2)c2ccccc21 | inactive | –
12 | Oc1ccc(Cl)cc1Cc1cc(Cl)ccc1O | – | 16.8 µM (active)
13 | CCCCC/C=C\C/C=C\CCCCCCCC(=O)OC | inactive | –
14 | Cc1ccc(N/N=c2\c(=O)cc/c(=N/Nc3ccc(S(=O)(=O)O)cc3)c2=O)c(C)c1 | – | 2.79 µM (active)
15 | O=c1cc(-c2ccccc2)oc2ccccc12 | inactive | –

target: Peroxisome proliferator-activated receptor gamma (Homo sapiens) (UniProt P37231); experiment: NVS_NR_hPPARg: NovaScreen (NVS) Nuclear Receptor Binding Assay for human Peroxisome Proliferator-activated Receptor gamma (PPARg) (AID 2283370)
Sequence (P37231 whole entry, looked up): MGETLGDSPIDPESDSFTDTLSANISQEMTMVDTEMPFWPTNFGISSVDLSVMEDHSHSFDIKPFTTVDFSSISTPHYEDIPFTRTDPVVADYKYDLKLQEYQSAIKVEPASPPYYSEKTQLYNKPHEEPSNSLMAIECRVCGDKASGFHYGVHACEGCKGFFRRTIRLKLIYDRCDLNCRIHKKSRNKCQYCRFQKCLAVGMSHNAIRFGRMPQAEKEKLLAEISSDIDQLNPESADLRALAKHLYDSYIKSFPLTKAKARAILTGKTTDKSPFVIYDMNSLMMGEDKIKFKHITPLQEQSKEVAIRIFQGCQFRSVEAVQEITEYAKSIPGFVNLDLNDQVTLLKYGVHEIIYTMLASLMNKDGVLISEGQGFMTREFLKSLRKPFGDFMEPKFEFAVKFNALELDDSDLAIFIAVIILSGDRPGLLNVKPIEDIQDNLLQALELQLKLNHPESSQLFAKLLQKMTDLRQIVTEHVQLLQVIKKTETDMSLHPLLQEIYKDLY
Procedure, shortened: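 Fluorescence polarization measures competitive binding to extracted PPARg in a cell-free format. Reading is taken at 2 h; activity is signal loss relative to DMSO. Screening at 25 uM in duplicate preceded confirmatory dose series.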

Row | Structure (SMILES) | outcome | AC50
16 | CC1=NN(c2cc(S(=O)(=O)O)ccc2Cl)C(=O)C1N=Nc1ccccc1 (stereo not drawn) | inactive | –
17 | CCCCCCCC/C=C\CCCCCCCC(=O)OCCO | inactive | –
18 | CCCCCCCCO[C@@H]1O[C@H](CO)[C@@H](O)[C@H](O)[C@H]1O | – | 36.5 µM (active)
19 | CCCCC(CC)CCC(CC(C)C)OS(=O)(=O)O (stereo not drawn) | – | 8.17 µM (active) and 6.89 µM (active)
20 | CCCCCCCCCCCCCOP(=O)(O)O | inactive | –
21 | CC(C)C1=CC2=CC[C@@H]3[C@](C)(CCC[C@@]3(C)C(=O)O)[C@H]2CC1 | inactive | –
22 | C1CN(SSN2CCOCC2)CCO1 | inactive | –
23 | CC(C)c1ccc2c(C(C)C)cc(C(C)C)c(S(=O)(=O)O)c2c1 | – | 4.01 µM (active)
24 | CCN(CCC#N)c1ccc(N=Nc2c(Cl)cc([N+](=O)[O-])cc2Cl)cc1 | – | 13.4 µM (active)
25 | CCCCC/C=C\CCC=O | inactive | –
26 | CC(=O)OC(C)C | inactive | –
27 | O=S(=O)(O)c1ccccc1C=Cc1ccc(-c2ccc(C=Cc3ccccc3S(=O)(=O)O)cc2)cc1 | inactive | –
28 | CCCCCCCC/C=C\CCCCCCCC(=O)O | – | 25 µM (active)
29 | CC/C=C\C/C=C\C/C=C\CCCCCCCC(=O)O | – | 0.00769 µM (active)
30 | O=S1(=O)OC(c2ccc(O)cc2)(c2ccc(O)cc2)c2ccccc21 | inactive | –
31 | Oc1ccc(Cl)cc1Cc1cc(Cl)ccc1O | – | 25 µM (active)
32 | CCCCC/C=C\C/C=C\CCCCCCCC(=O)OC | inactive | 8.81 µM (active)
33 | CCCCCCCCCCOS(=O)(=O)O | inactive | 15.6 µM (active)
34 | Cc1ccc(N/N=c2\c(=O)cc/c(=N/Nc3ccc(S(=O)(=O)O)cc3)c2=O)c(C)c1 | – | 16 µM (active)
35 | O=c1cc(-c2ccccc2)oc2ccccc12 | inactive | –
36 | O=C(C(Cl)Cl)N1CCOC12CCCCC2 | inactive | –
